Experimental data as given in PubChem BioAssay (NCATS).
Results filed as inconclusive are left out. The source made the active and inactive calls. Calls come from the whole dose curve; as a rule, active = well fitted inhibition curve with a large enough effect; inconclusive = small, poorly fitted or top-dose-only effect; inactive = no such curve, though single readings can be large or run the other way.

test: NS1 protein of Zika virus - qHTS assay to identify small molecule inhibitors in human HEK 293 cells (AID 1347053); conditions: HEK293 ZIKV MR766 infection, NS1 TR-FRET, 24 h; series mostly up to 46.1 µM; activity change, negative = inhibition: at the top concentration; note: nearly all actives have a fitted effect of over 55% in size;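 for activity change, negative = inhibition: plate controls were infected untreated cells for no effect and uninfected cells for full effect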
Source text: National Center for Advancing Translational Sciences [NCATS]
Johns Hopkins University School of Medicine
The non-structural 1 (NS1) protein of zika virus is known to associate with the viral replication complex. This cell-based TR-FRET ZIKV NS-1 assay measures the increased NS-1 protein in human HEK 293 cells after a 24-hour Zika virus infection by a TR-FRET assay readout. A decrease in the Time-resolved fluorescence energy transfer (TR-FRET) signal in this assay by small molecule treatment indicates an inhibitory effect of the small molecule on the expression of Zika virus NS1 correlating with Zika virus replication.
HEK 293 cells were cultured in EMEM (ATCC, Cat. # 30-2003) medium with 10% fetal bovine serum (GE healthcare Life Sciences, Cat. # SH30071.03), and 1% Pen/Strep (Gibco, Cat. # 15140-122). Cells were seeded in the assay plate and incubated at 37 C with 5% CO2 for 20 hours. Compounds were added to cells and incubated for one hour before addition of ZIKV MR766 strain solution to cells (MOI = 0.5). After an incubation at 37 C for 24 hours, the reagent mixture of TR-FRET ZIKV NS1 assay using two anti-ZIKV NS1 antibodies was added to assay plates. The TR-FRET signals in assay plates were measured using an Envision plate reader (PerkinElmer). Data were normalized by using the cell-containing wells without ZIKV as a negative control (0% NS-1) and wells containing ZIKV infected cells as a positive control (100% NS-1 level).
Potency is the fitted concentration of half-maximal effect.

| SMILES | activity change, negative = inhibition | Potency |
| --- | --- | --- |
| C[C@H](c1ccc(F)cc1CCCC(=O)O)N(c1cc(F)ccc1F)S(=O)(=O)c1ccc(Cl)cc1 | 10.8% (inactive) |  |
| CCc1cc(-c2n[nH]c(C)c2-c2ccc3c(c2)OCCO3)c(O)cc1O | -10.1% (inactive) |  |
| C[C@H](CCC(=O)O)[C@H]1CC[C@H]2[C@H]3[C@@H](CC[C@]12C)[C@@]1(C)CC[C@@H](O)C[C@H]1C[C@@H]3O | 6.8% (inactive) |  |
| CNC1CCC(N(Cc2cccc(-c3ccncc3)c2)C(=O)c2sc3ccccc3c2Cl)CC1 (stereo not given) |  | 9.35 µM (active) |
| NCc1c[nH]c(=S)n1[C@H]1CCc2c(F)cc(F)cc2C1 | 1.26% (inactive) |  |
| O=C(O)C1=NC(C(=O)O)CC(C=CN2c3cc(O)c(OC4OC(CO)C(O)C(O)C4O)cc3CC2C(=O)O)=C1 (stereo not given) | 2.38% (inactive) |  |
| COc1ccc(-c2cc3nccn3c(Nc3ncccc3C(N)=O)n2)cc1OC | -26.6% (inactive) |  |
| c1ccc(CNc2nc(N3CCOc4ccccc43)nc3c2CCCC3)cc1 | 1.76% (inactive) |  |
| Cc1ccc(C2=Nc3ccc(Cl)cc3OC2)cc1 | 2.57% (inactive) |  |
| CCCCC(F)(F)[C@@]1(O)CC[C@H]2[C@H](CC(=O)[C@@H]2CCCCCCC(=O)O)O1 | 7.5% (inactive) |  |
| COc1cc2c(cc1OC)CC(=O)N(CCCN(C)C[C@H]1Cc3cc(OC)c(OC)cc31)CC2 | 3.17% (inactive) |  |
| COc1ccc(-c2ccc3ncc4c(c3c2)n(-c2ccc(N3CCNCC3)c(C(F)(F)F)c2)c(=O)n4C)cn1 |  | 6.62 µM (active) |
| O=C(NC[C@H](O)CO)c1ccncc1Nc1ccc(I)cc1F | 0.643% (inactive) |  |
| COc1c(C)cnc(Cn2cnc3c(Cl)nc(N)nc32)c1C | 1.94% (inactive) |  |
| CN(C)c1nc(Cc2ccc(NC(=O)c3ccc(C(F)(F)F)cc3)cc2)nc(N(C)C)c1CC(=O)O | 2.19% (inactive) |  |
| COc1ccc2c(c1)CC[C@H]1[C@@H]2CC[C@]2(C)[C@@H](NCCCCCCN3C(=O)C=CC3=O)CC[C@H]12 | 3.93% (inactive) |  |
| CCC[C@H](Nc1nc(-c2ccc(NC(=O)NCC)c(OC)c2)ncc1C)c1cccnc1 |  | 0.0093 µM (active) |
| CC(C)(OCc1nn(Cc2ccccc2)c2ccccc12)C(=O)O | 4.95% (inactive) |  |
| CN1c2ccccc2C(=O)N2CCc3c([nH]c4ccccc34)C21 (stereo not given) | 8.74% (inactive) |  |
| O=C(O)CCC=CCC[C@@H]1[C@H](N2CCCCC2)[C@@H](O)C[C@@H]1OCc1ccc(-c2ccccc2)cc1 | 11.9% (inactive) |  |

| SMILES | activity change, negative = inhibition | Potency |
| --- | --- | --- |
| COc1ccc(-c2cc(=O)c3c(O)cc(O[C@@H]4O[C@H](CO[C@@H]5O[C@@H](C)[C@H](O)[C@@H](O)[C@@H]5O)[C@@H](O)[C@H](O)[C@@H]4O)cc3o2)cc1O | 2.64% (inactive) |  |
| COc1ccc(CCC(=O)Nc2nc3ccc(Cl)cc3s2)cc1OC | 0.792% (inactive) |  |
| Cc1csc(-c2nnc(Nc3ccc(Oc4ncccc4-c4ccnc(N)n4)cc3)c3ccccc23)c1 | 10.7% (inactive) |  |
| O=S(=O)(O)c1ccc2cc(N=Nc3cc(S(=O)(=O)O)c4cccnc4c3O)ccc2c1 | -10.3% (inactive) |  |
| COc1ccc2nc3cc(Cl)ccc3c(Nc3cc(CN4CCCC4)c(O)c(CN4CCCC4)c3)c2n1 | 2.14% (inactive) |  |
| C[C@H]1O[C@@H](n2cc(F)c(=O)[nH]c2=O)[C@H](O)[C@H]1O | 1.39% (inactive) |  |
| CCN(CC)CCCCNc1nc2cc(Cl)c(Cl)cc2nc1-c1ccc(-c2cccs2)s1 | 0.244% (inactive) |  |
| Cn1cc(-c2ccc3nnc(Sc4ccc5ncccc5c4)n3n2)cn1 | -12.3% (inactive) |  |
| O=C(CO)N1CCC(c2[nH]nc(-c3ccc(Cl)cc3)c2-c2ccncn2)CC1 | 4.61% (inactive) |  |
| COc1ccnc(CS(=O)c2nc3ccc(OC(F)F)cc3[nH]2)c1OC (stereo not given) |  | inactive |
| COc1c(C)c2c(c(O)c1CC=C(C)CCC(=O)O)C(=O)OC2 |  | 0.526 µM (active) |
| CN1C(=O)C[C@H](C(=O)N[C@@H](Cc2cnc[nH]2)C(=O)N2CCC[C@@H]2C(N)=O)NC1=O | 16.2% (inactive) |  |
| C#C[C@]1(O)CC[C@H]2[C@H]3CCc4cc(OC)ccc4[C@H]3CC[C@@]21C | 2.04% (inactive) |  |
| Cc1cc(-c2ncc(CC(=O)Nc3ccc(-c4cnccn4)cn3)cc2C)ccn1 | 1.73% (inactive) |  |
| CC(C)=CCCC(C)=CCCC(C)=CCCC(C)=CCCC(C)=CCCC(C)=CCCC(C)=CCCC(C)=CCCC(C)=CCO | 1.74% (inactive) |  |
| Cc1ccccc1C(C(=O)NC1CCCCC1)N(C(=O)CNc1ccc(C#N)cc1)c1cccc(F)c1 (stereo not given) | 16.4% (inactive) |  |
| CCC=CC[C@H]1C(=O)CC[C@@H]1CC(=O)OC | -3.71% (inactive) |  |
| CC1C(=O)OC2C(O)C34C5CC(C(C)(C)C)C36C(OC(=O)C6O)OC4(C(=O)O5)C12O (stereo not given) | 0.334% (inactive) |  |
| CC(=O)OCC(=O)[C@@]1(O)CC[C@H]2[C@@H]3CCC4=CC(=O)C=C[C@]4(C)[C@@H]3[C@@H](O)C[C@@]21C | 7.3% (inactive) |  |
| CN1CCC[C@H]1CCO[C@](C)(c1ccccc1)c1ccc(Cl)cc1 | -2.33% (inactive) |  |
